# Laboratory results as given in PubChem BioAssay (NCI).
# Compounds without any hit were thinned out: in the full panel of roughly 83,000, 20% have a hit.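 Step 1: grow cells in 96-well plates. Step 2: add test compound at a single concentration. Step 3: incubate 48 h. Step 4: record percent growth.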 A number with no mark means an inactive call. Active and inactive are the calls of the source. Rule for the calls: active = growth percent below 10; inactive = the rest.
# What was measured:
# Experiment in all cases: NCI-60 one-dose screen, 48 h (100 = growth as untreated, 0 = no growth, -100 = all killed)
# Conditions in all cases: 10 µM unless noted
# [1] = tested on: NCI-H23 lung
# [2] = tested on: NCI-H226 lung
# [3] = tested on: NCI-H322M lung
# [4] = tested on: HOP-62 NSCLC
# [5] = tested on: NCI-H460 lung
# [6] = tested on: NCI-H522 lung
# [7] = tested on: A549/ATCC NSCLC
# [8] = tested on: 786-0 renal
# [9] = tested on: COLO 205 colon
# [10] = tested on: DU-145 prostate
# [11] = tested on: K-562 leukemia
# [12] = tested on: MALME-3M melanoma
# [13] = tested on: MDA-MB-231 breast
# [14] = tested on: RXF 393 renal
# [15] = tested on: SF-268 CNS
# [16] = tested on: SF-295 CNS
# [17] = tested on: SF-539 CNS
# [18] = tested on: UACC-257 melanoma
# [19] = tested on: M14 melanoma
Compound,growth [1],growth [2],growth [3],growth [4],growth [5],growth [6],growth [7],growth [8],growth [9],growth [10],growth [11],growth [12],growth [13],growth [14],growth [15],growth [16],growth [17],growth [18],growth [19]
CCN(CC)c1ccc2c(cc1=O)[C@@H](NC(C)=O)CCc1cc(OC)c(OC)c(OC)c1-2,49.5%,51%,30.9%,30.9%,3.44% (active),-38.8% (active),13.2%,15.6%,-62.8% (active),-10.2% (active),0.286% (active),99%,15.1%,58.8%,24.4%,11.3%,-3.76% (active),63.1%,-0.777% (active)
CCSCC1CC(O)(c2ccccc2)C(c2ccccc2)C(c2ccc(F)cc2)O1 (stereo unspecified),-6.5% (active),-4.42% (active),3.59% (active),-13.3% (active),-16.3% (active),10.6%,3.27% (active),-49.5% (active),-70.2% (active),3.1% (active),7.77% (active),-37.6% (active),-8.82% (active),-12.4% (active),1.85% (active),-22.4% (active),4.38% (active),4.92% (active),-45.8% (active)
NC(N)=NC1CCCCC1,101%,101%,102%,108%,113%,85.8%,94.1%,98.1%,118%,22.3%,93.5%,101%,117%,97.3%,-15.8% (active),120%,105%,90.6%,103%
CN(C)CCNC(=O)n1cc(-c2ccncc2)c(-c2cc(O)cc(Cl)c2)n1,108%,102%,128%,98.2%,93.5%,115%,107%,81.4%,88.6%,102%,74.8%,6.11% (active),88.6%,84.4%,96.8%,117%,82.5%,40.6%,27.6%
COc1ccc(/C=C/c2nc3ccccc3c(=O)n2-c2ccc(C#Cc3ccc(C(C)(C)C)cc3)cc2C)c(OC)c1,94%,87.3%,101%,112%,85%,70.2%,91.2%,101%,97.9%,109%,63.9%,94.8%,89.5%,113%,96.9%,101%,97.1%,72.8%,96.8%
CN1C(=O)C(C(=O)/C=C/c2ccccc2C(=O)O)C(=O)N(C)C1=O,95.1%,99.5%,99.1%,91.3%,104%,90.5%,97.4%,94.7%,114%,111%,90.1%,103%,109%,118%,100%,98.4%,104%,93.3%,99%
COc1nccc2c(Sc3ccccc3)nc(N)nc12,98.8%,103%,110%,113%,109%,88.1%,104%,88.9%,117%,104%,93%,137%,100%,117%,105%,103%,119%,111%,118%
CCOC(=O)C(Cc1ccccc1)n1c(O)c(/C=N/c2ncc(Cc3ccc(Cl)cc3Cl)s2)sc1=S (stereo unspecified),11%,15.5%,15.7%,8.75% (active),2.04% (active),-23.2% (active),4.36% (active),17.9%,-87% (active),26.2%,2.17% (active),-9.77% (active),-18.2% (active),2.54% (active),24.4%,-4.55% (active),15%,-17.9% (active),10.8%
c1cc(C2CCCCC2)ccc1-c1cnc2nonc2n1,38.7%,47.5%,50.1%,18.5%,14.4%,-2.99% (active),34.6%,13.5%,2.48% (active),13.8%,5.7% (active),48.8%,18.6%,-3.18% (active),32%,28.3%,0.0756% (active),42.6%,-16.7% (active)
